Compound activity as filed in PubChem BioAssay.
TRb SRC2 PPI = inhibitors of human thyroid hormone receptor beta-SRC2 interaction. P10828. TRbeta-SRC2 peptide binding, fluorescence polarization; receptor liganded with 1 µM T3. Potency, µM (series often up to 106 µM), for the others: at the highest dose activity change, negative = inhibition, most hits filed as inhibitors. hit rate 0.065% among 280,000;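 also: plate controls were bound peptide for no effect and peptide without receptor for full effect; nearly all actives have a fitted effect of over 50% in size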
Target sequence (P10828 whole entry, looked up): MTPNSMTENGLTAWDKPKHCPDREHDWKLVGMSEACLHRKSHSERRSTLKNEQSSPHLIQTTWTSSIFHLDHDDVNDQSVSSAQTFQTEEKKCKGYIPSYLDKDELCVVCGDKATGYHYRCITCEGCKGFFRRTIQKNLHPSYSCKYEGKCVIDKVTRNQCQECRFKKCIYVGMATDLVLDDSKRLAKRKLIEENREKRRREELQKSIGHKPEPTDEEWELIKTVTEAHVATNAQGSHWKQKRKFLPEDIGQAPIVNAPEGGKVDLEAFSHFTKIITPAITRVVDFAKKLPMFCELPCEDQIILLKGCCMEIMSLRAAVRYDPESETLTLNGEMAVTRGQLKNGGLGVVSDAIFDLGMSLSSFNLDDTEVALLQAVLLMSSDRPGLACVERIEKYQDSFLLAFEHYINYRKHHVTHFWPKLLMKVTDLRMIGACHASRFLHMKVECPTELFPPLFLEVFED
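Polarization signal, normalized between peptide-alone and full complex controls, measured compound effects on T3-liganded human TRb LBD (0.6 uM) binding 20 nM Texas Red SRC2 peptide after 5 hr.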
Tau fluor counter = counter-screen for tau fibril formation inhibitors; tau K18 P301L Alexa594 fluorescence, heparin fibrillization; Potency, µM (doses to about 57.7 µM), inactives show at the highest dose activity change, negative = decrease; hit rate 0.93% among 280,000; also: nearly all actives have a fitted effect of over 55% in size
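Human K18 P301L tau (15 uM unlabeled plus 0.24 uM Alexa 594-labeled, final) in 100 mM sodium acetate pH 7 was mixed with compound and 20 uM heparin and incubated 6 hr at 37 C.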
TR SRC2 fluor cs = Texas Red fluorescence interference in TRb-SRC2 counter-screen. TRb/SRC2 Texas Red total fluorescence interference. Potency, µM (doses to about 106 µM), without a hit: at the top dose fluorescence change, negative = quenching. hit rate 0.29% among 280,000; active = well fitted curve in either direction with a large enough effect; inconclusive = small, poorly fitted or top-dose-only effect
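Flags fluorescent or light-absorbing compounds by total fluorescence, S + 2P, at 555 nm excitation and 632 nm emission. Mixture: 20 nM Texas Red SRC2 peptide, 0.6 uM human TRb LBD, 1 uM T3, 5% DMSO; compound exposure 5 h at ambient temperature.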
Tau fibril ThT = blocks human tau fibril formation measured by thioflavin T. recombinant tau K18 P301L (four-repeat tau fragment), heparin-induced fibrillization, ThT fluorescence. Potency, µM (series often up to 57.4 µM), for the others: at the top dose activity, negative = inhibition, usual class: inhibitors. hit rate 2.1% among 270,000. AID 1460; also: nearly all actives have a fitted effect of over 55% in size
Target sequence (P10636 561-689 P618L limits assumed): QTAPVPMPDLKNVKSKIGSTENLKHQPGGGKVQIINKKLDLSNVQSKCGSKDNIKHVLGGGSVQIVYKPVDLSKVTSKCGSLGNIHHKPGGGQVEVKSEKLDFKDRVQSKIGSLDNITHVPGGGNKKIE
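Heparin-induced fibrillization of the P301L-mutant K18 repeat-domain fragment of human tau was followed by ThT binding in quantitative high-throughput format.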
Tau fibril FP = inhibitors of human tau fibril formation. hit rate 0.39% among 280,000. K18 P301L tau heparin fibrillization, Alexa594 FP, 6 h. P10636. Potency, µM (highest dose often 57.7 µM), for the others: top-dose activity, negative = inhibition, usual class: inhibitors; also: nearly all actives have a fitted effect of over 55% in size
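Human tau K18 […] P301L fragment, 15 uM unlabeled plus 0.24 uM Alexa 594-labeled tau (final), with compound and 20 uM heparin in 100 mM sodium acetate pH 7; 6 hr at 37 C, then Alexa 594 FP read.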
GoLoco inh red = blocks human Gai1 binding to RGS12 GoLoco peptide, red readout; P63096; Gai1:RGS12 GoLoco peptide FP, rhodamine, 10 min; Potency, µM (doses to about 61.6 µM), for the others: at the top dose activity, negative = inhibition, hits mostly inhibitors; hit rate 0.44% among 230,000; AID 880; active = well fitted inhibition curve with a large enough effect, not every such curve was filed as active; inactive = no such curve, though single readings can be large or run the other way; also: nearly all actives have a fitted effect of over 30% in size
An asterisk follows results filed as active; ? = inconclusive; nt = no result shown; [ ] = remark or other dose. Compounds with a hit are over-represented: about 3.2% of the library has one in this group of screens. Unless noted, calls follow the shape of the dose curve; as a rule, active = well fitted curve in the direction sought with a large enough effect; inconclusive = small, poorly fitted or top-dose-only effect, or another doubt; inactive = no such curve, though single readings can be large; an effect the other way counts as inactive or inconclusive. Unless noted, % is scaled to controls: 0 for no effect and ±100 for the full control effect; potency is read from the fitted curve at half-maximal effect.

SMILES	TRb SRC2 PPI	Tau fluor counter	TR SRC2 fluor cs	Tau fibril ThT	Tau fibril FP	GoLoco inh red
CCn1cc(C(=O)N2CCN(c3cccc(Cl)c3)CC2)c(=O)c2cc(S(=O)(=O)N3CCC(C)CC3)ccc21	3.1%	-17.0%	-1.5%	-16.0%	0.6%	nt
CCC(=O)NC(c1ccccc1OC)c1ccc2cccnc2c1O (stereo not drawn)	0.0%	1.6%	-1.0%	1.8%	10.6%	5.1%
Cc1c(O)ccc(/C=N/Nc2nc(-c3cccnc3)nc3ccccc23)c1O	12.5%	?	-28.9%	?	?	18.8%
CSCC[C@H](NC(=O)CNC(=O)CNC(=O)[C@H](CO)NC(=O)[C@H](CCCNC(=N)N)NC(=O)[C@H](CO)NC(=O)[C@H](CC(C)C)NC(=O)[C@H](CC(C)C)NC(=O)CNC(=O)[C@H](C)NC(=O)[C@H](CC(C)C)NC(=O)[C@H](CCCNC(=N)N)NC(=O)[C@H](Cc1cnc[nH]1)NC(=O)[C@@H](NC(=O)[C@@H](N)C(C)C)[C@@H](C)O)C(=O)N[C@H](C(=O)N[C@@H](CCCCN)C(=O)N[C@@H](CO)C(=O)N[C@@H](CC(N)=O)C(=O)N[C@@H](Cc1ccccc1)C(=O)N[C@H](C(=O)N1CCC[C@H]1C(=O)N[C@H](C(=O)N[C@@H](CC(N)=O)C(=O)N[C@H](C(=O)NCC(=O)N[C@@H](CO)C(=O)N[C@@H](CCCCN)C(=O)N[C@@H](C)C(=O)N[C@@H](Cc1ccccc1)C(N)=O)C(C)C)[C@@H](C)O)C(C)C)C(C)C	-11.2%	nt	-2.0%	nt	nt	nt
CCNc1ncc2nc(CCc3ccccc3)c(=O)n(C3CC3)c2n1	nt	nt	nt	nt	nt	3.3%
CC(=O)Nc1ccc(S(=O)(=O)N2CCc3nc(COc4ccccc4)c4c(c3C2)CO[C@@H](C)C4)cc1	0.5%[11.2 µM]	-2.5%[11.6 µM]	-7.4%[11.2 µM]	-1.1%[11.5 µM]	-2.3%[11.6 µM]	3.3%[14.2 µM]
Cc1ccccc1-n1sc2cc(F)ccc2c1=O	-4.0%	-14.2%	-0.9%	10µM*	25.1µM*	28.2µM*
Nc1ccc(-c2nc3cc(N)ccc3s2)cc1	-3.2%	?	-5.3%	14.1µM*	-1.1%	15.8%
CC(=O)Nc1ccc(NC(=O)/C=C/c2cccc(C(F)(F)F)c2)cc1	?	1.8%	3.16µM*[quencher]	5.9%	4.9%	-12.5%
Nc1nc(-c2ccc(Br)cc2)cs1	-10.6%	?	0.3%	?	2.5%	-17.9%
Oc1ccc(/C=N/Nc2nc(-c3cccnc3)nc3ccccc23)c(O)c1	9.0%	11.2µM*[quencher]	-16.5%	2.24µM*	?	43.6%
O=C(N/N=C/c1ccc(F)cc1)c1cc(-c2ccc3c(c2)OCO3)n[nH]1	1.3%	-3.1%	-6.9%	nt	-17.8%	5.8%
Cc1cccc(C2(c3cccc(C)c3)CC2C(=O)Nc2ccc([N+](=O)[O-])cc2O)c1 (stereo not drawn)	0.3%	10µM*[quencher]	-0.8%	?	?	10.0%
COc1ccc(-c2cn[nH]c2-c2ccc(OCc3ccccc3F)cc2O)cc1OC	9.6%	12.6µM*[quencher]	-2.3%	-11.3%	?	-0.3%
O=C(CCN1CCCCC1)N1CCc2c([nH]c3ccccc23)[C@H]1c1cccnc1	nt	nt	nt	nt	nt	5.2%[14.2 µM]
CNc1ccc(/C=C2\COc3ccccc3C2=O)cc1[N+](=O)[O-]	-9.1%	-12.4%	-0.4%	1.58µM*	-1.7%	7.0%
CCOC(=O)c1sc(N/N=C/c2cccc(C)c2)nc1C	-7.9%	8.91µM*[quencher]	0.9%	?	?	13.7%
NNC(=O)c1cc(-c2ccccc2)sc1N	-1.2%	?	-5.2%	7.94µM*	4.1%	2.0%
COC(=O)c1ccc(C2Nc3cccc4cccc(c34)N2)cc1	-1.8%	14.1µM*[quencher]	-6.1%	14.1µM*	?	-4.8%
CN(C)c1ccc(CNC(=O)C2CCCN(S(=O)(=O)c3ccc4c(ccn4C)c3)C2)cc1 (stereo not drawn)	-5.4%	-19.2%	0.2%	3.6%	6.5%	nt
COc1cccc(CNC(=O)Cn2c(=O)cc(C)c3c(C)nn(C)c32)c1OC	-4.5%	1.1%	-2.8%	3.2%	1.8%	nt
CC1=NN(c2ccc(C)c(C)c2)C(=O)/C1=C\C=C\c1ccc([N+](=O)[O-])o1	2.6%	?	-19.7%	25.1µM*	?	13.0%
C[N+](C)(N)Cc1csc(-c2ccc(Cl)cc2)n1	nt	nt	nt	nt	nt	4.0%[14.2 µM]
COc1cc(/C=C/c2ccc3cccc([N+](=O)[O-])c3n2)ccc1OCC#N	1.1%	?	-8.3%	?	-9.0%	0.6%
N#Cc1cc2ccccc2nc1SCc1ccccn1	-7.0%	-27.5%	0.3%	15.8µM*	-7.2%	3.3%
SMILES	TRb SRC2 PPI	Tau fluor counter	TR SRC2 fluor cs	Tau fibril ThT	Tau fibril FP	GoLoco inh red
O=C1OC2(c3ccc(O)cc3Oc3cc(O)ccc32)c2c1c(-c1ccccc1)c(-c1ccccc1)c(-c1ccccc1)c2-c1ccccc1	nt	nt	nt	nt	nt	1.3%[14.2 µM]
CCC1CN(C(=O)N2CCC(C(=O)NCc3ccco3)CC2)c2ccccc2O1 (stereo not drawn)	2.0%	3.55µM*[quencher]	4.3%	16.5%	?	nt
COc1ccccc1[C@H]1C(c2cccc(Cl)c2)=NN(c2ccccc2)[C@@H]1CO	4.6%	20µM*[quencher]	-0.9%	-17.2%[81.4 µM]	?	11.4%
O=C1/C(=C/c2cccnc2)SC(=S)N1CC1CCCO1 (stereo not drawn)	2.4%	-7.9%	-2.4%	-17.3%	-4.1%	12.6%
O=C(NNc1c2ccccc2nc2ccccc12)c1ccccc1O	4.1%[53 µM]	6.31µM*[quencher]	-14.2%[53 µM]	2.24µM*	-0.6%	26.5%
O=[N+]([O-])c1ccc(NCCCN2CCOCC2)c([N+](=O)[O-])c1	-2.9%	-10.9%	-2.1%	?	-17.9%	1.5%
COc1cc(OC)c(NC(=O)c2ccco2)cc1Cl	-2.5%	-9.0%	0.0%	-4.8%	-3.1%	-3.0%
Cc1cc(N)ccc1N1CCCC1	39.8µM*	?	44.7µM*[fluorescent]	7.08µM*	12.6µM*	14.1µM*
O=C1/C(=C/c2ccco2)SC(=S)N1C1CCS(=O)(=O)C1 (stereo not drawn)	3.7%	?	1.8%	28.2µM*	?	36.5%
Cc1ccc(/C=N/Nc2nc(C(C)(C)C)cs2)o1	0.3%	?	-5.7%	?	?	19.0%
CN(C)c1ccc(-c2cncnc2NCc2cccnc2)cc1	nt	nt	nt	nt	nt	-12.6%
Cc1ccc(/C=C2\SC(=S)N(CC3CCCO3)C2=O)o1 (stereo not drawn)	4.5%	-23.7%	8.6%	15.8µM*	?	91.7%
Cc1cccc(N2CCN(C(=O)CCn3c(=O)c4cccn4c4cccnc43)CC2)c1C	3.5%	-1.6%	-0.3%	-17.6%	4.7%	nt
CC(C)[C@H](NC(=O)[C@H](CC(=O)O)NC(=O)CNC(=O)[C@@H](N)CCCN=C(N)N)C(=O)O	-2.4%	nt	-0.3%	nt	nt	nt
O=C(CSc1nc(-c2ccc(F)cc2)[nH]c1-c1ccc(F)cc1)Nc1ccc2c(c1)OCO2	10.1%	?	-1.7%	?	?	nt
O=C(/C(N=Nc1cccc([N+](=O)[O-])c1)=C(/O)c1ccc(Br)cc1)C(F)(F)F	-0.8%	15.8µM*[quencher]	-0.3%	25.1µM*	8.0%	3.4%
CCc1c(C)nc(SCc2nc(-c3ccccc3)no2)[nH]c1=O	-4.8%	-7.3%	1.4%	4.5%	-0.7%	nt
Cc1ccc(CNC(=O)c2ccc3c(=O)[nH]c4c(C(=O)NCC5CCCO5)sc(=S)n4c3c2)cc1 (stereo not drawn)	5.9%	?	-11.6%	8.91µM*	-2.9%	-3.8%
COc1ccccc1C(=O)NCC1(N2CCN(C)CC2)CCCCC1	-2.0%	-3.4%	4.5%	-1.4%	-3.4%	nt
COC(=O)Cn1c(SCCOc2ccccc2OC)nc2ccccc21	0.9%	6.5%	1.0%	10.2%	-9.7%	nt
CCc1ccc2[nH]c(O)c(N=Nc3nc(-c4ccccc4)cs3)c2c1	-0.2%	?	-2.3%	4.47µM*	9.9%	3.7%
